Test results published in PubChem BioAssay (Tox21).
Records with an inconclusive call do not appear. Calls of active or inactive are those of the source. Unless noted, calls follow the shape of the dose curve; as a rule, active = well fitted curve in the direction sought with a large enough effect in the repeat runs; inconclusive = weak or mixed curves; inactive = no such curve, though single readings can be large; an effect the other way counts as inactive or inconclusive.

Legend:
[1] = qHTS assay for small molecule agonists of the p53 signaling pathway (AID 651631; calls by dose curve; also: nearly all actives have a fitted effect of over 15% in size)
Summary of the method: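 HCT-116 p53RE-bla reporter line, 16 h compound treatment at 37 °C, then fluorescence after 2 h with B/G FRET substrate.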

[2] = qHTS assay for small molecules that induce genotoxicity in human embryonic kidney cells expressing luciferase-tagged ATAD5 (AID 651632); also: nearly all actives have a fitted effect of over 15% in size; also: potency is read from the fitted curve at half-maximal effect
Summary of the method: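 A rise in luciferase signal from ATAD5-tagged HEK293T cells marks genetic stress. Cells were exposed to compounds for 16 hr at 37C, 5% CO2, then luciferase was quantified after a 30 min room-temperature incubation with Amplite.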

[3] = qHTS assay for small molecule agonists of the p53 signaling pathway - cell viability (AID 651633; calls by dose curve;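 also: p53RE-bla HCT reporter cells with a stable beta-lactamase p53 reporter; series mostly up to about 83 µM; nearly all actives have a fitted effect of over 30% in size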)
Summary of the method: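 p53RE-bla cells, seeded at 4,000 per well and rested 5 h at 37 C/5% CO2, received compounds in DMSO for 16 h at 37 C. CellTiter-Glo was then added, and luminescence was read after 30 min at room temperature to gauge cytotoxicity.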

[4] = qHTS assay for small molecules that induce genotoxicity in human embryonic kidney cells expressing luciferase-tagged ATAD5 - cell viability (AID 651634; calls by dose curve; also: nearly all actives have a fitted effect of over 25% in size)
Summary of the method: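 Cytotoxicity counter-readout: after 15.5 hr compound treatment at 37C, live-cell protease activity in ATAD5-luciferase HEK293T cells measured by CellTiter-Fluor fluorescence, 30 min development at 37C.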

[5] = qHTS assay for small molecule disruptors of the mitochondrial membrane potential (AID 720635); also: potency is read from the fitted curve at half-maximal effect
Summary of the method: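 HepG2 cells (2,000/well) attached overnight at 37C, then took compound for 1 hr at 37C, 5% CO2. Mito-MPS dye was added for 30 min; fluorescence was read at 490/535 nm (monomers) and 540/590 nm (aggregates).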

[6] = qHTS assay to test for compound auto fluorescence at 590 nm (red) in HepG2 cells (AID 720674)
Summary of the method: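 Intrinsic compound fluorescence in the red window (Ex/Em 540/590 nm) is measured in attached HepG2 cells exposed for 1 hr, DMSO vehicle as baseline, benchmarked to Rose Bengal sodium.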

[7] = qHTS assay to test for compound auto fluorescence at 535 nm (green) in HepG2 cells (AID 720675)
[8] = qHTS assay to test for compound auto fluorescence at 460 nm (blue) in HEK293 cells (AID 720678)
Summary of the method: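 Auto fluorescence in the blue band was quantified as triamterene equivalency. HEK293 cells were seeded at 2,000/well, dosed after a 4-5 hr attachment, and kept overnight at 37C before the 405/460 nm reading.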

[9] = qHTS assay to test for compound auto fluorescence at 535 nm (green) in HEK293 cells (AID 720680)
[10] = qHTS assay to test for compound auto fluorescence at 460 nm (blue) in HEK293 cell free culture (AID 720681)
Summary of the method: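 Test compounds were pinned into cell-free culture medium (DMEM with 10% FBS) and fluorescence was read directly at Ex/Em 405/460 nm. Signals were expressed as fluorescence equivalents of triamterene, with DMSO vehicle as control.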

[11] = qHTS assay to test for compound auto fluorescence at 535 nm (green) in HEK293 cell free culture (AID 720682)
Summary of the method: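 Steps: dispense DMEM/10% FBS into empty wells; pin in compound or DMSO; measure fluorescence at 485/535 nm. Values are fluorescein equivalents.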

[12] = qHTS assay to test for compound auto fluorescence at 590 nm (red) in HEK293 cell free culture (AID 720683)
Summary of the method: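 Tox21 10K library compounds were pinned into cell-free DMEM with 10% FBS and fluorescence was read at excitation 540 nm. Activity is expressed as Rose Bengal sodium equivalency.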

[13] = qHTS assay to test for compound auto fluorescence at 590 nm (red) in HepG2 cell free culture (AID 720684)
Summary of the method: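 Ex 540 / Em 590 nm read of compound in cell-free MEM (10% FBS). Rose Bengal sodium reference.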

[14] = qHTS assay to test for compound auto fluorescence at 535 nm (green) in HepG2 cell free culture (AID 720686)
[15] = qHTS assay to test for compound auto fluorescence at 460 nm (blue) in HepG2 cells (AID 720687)
Summary of the method: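 Cells (2,000/well in MEM with 10% FBS) attached overnight at 37 C, then were exposed to compound or DMSO for 1 hr at 37 C, 5% CO2. Fluorescence read at Ex/Em 405/460 nm, expressed as triamterene-equivalent signal.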

[16] = qHTS assay for small molecule disruptors of the mitochondrial membrane potential - cell viability (AID 720634; calls by dose curve;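 also: human HepG2 liver cancer cells; series mostly up to about 83 µM; nearly all actives have a fitted effect of over 20% in size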)
Summary of the method: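 Cytotoxicity was quantified from ATP content by CellTiter-Glo luminescence in the same wells as the MMP dye read-out. HepG2 (2,000 cells/well) were plated overnight and exposed to compounds for 1 hr at 37 C.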

[17] = qHTS assay to test for compound auto fluorescence at 590 nm (red) in HEK293 cells (AID 720679)
Summary of the method: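 Autofluorescence equivalency to Rose Bengal sodium, 540/590nm, in HEK293 cells exposed overnight to 23 nL compound per well.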

[18] = qHTS assay to test for compound auto fluorescence at 460 nm (blue) in HepG2 cell free culture (AID 720685)
Summary of the method: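 Cell-free plates of MEM plus 10% FBS received 23 nL compound or DMSO vehicle; blue-channel (405/460 nm) intensity scored against triamterene as reference fluorophore.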

[19] = target: Glucocorticoid receptor (Homo sapiens) (UniProt P04150); assay: qHTS assay to identify small molecule agonists of the glucocorticoid receptor (GR) signaling pathway (AID 720691; active = well fitted activation curve with a large enough effect in the signal ratio in the repeat runs, not every such curve was filed as active; the % refers to the signal ratio)
Summary of the method: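 Agonist-mode qHTS in HeLa cells stably expressing a glucocorticoid-response-element beta-lactamase reporter. Fluorescence intensity read with FRET substrate (2 h, room temperature) after 18 h compound treatment at 37 C.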

[20] = target: Glucocorticoid receptor (Homo sapiens) (UniProt P04150); assay: qHTS assay to identify small molecule antagonists of the glucocorticoid receptor (GR) signaling pathway (AID 720692; active = well fitted inhibition curve with a large enough effect in the signal ratio in the repeat runs, not every such curve was filed as active; the % refers to the signal ratio)
Summary of the method: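 Inhibition of dexamethasone-driven (5 nM final) beta-lactamase expression was measured in GRE-reporter HeLa cells over 18 h at 37C. Fluorescence was read after 2 h with the B/G FRET substrate at room temperature.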
% is scaled to controls: 0 for no effect and ±100 for the full control effect.

Sequence of Glucocorticoid receptor (Homo sapiens) (P04150 whole entry, looked up): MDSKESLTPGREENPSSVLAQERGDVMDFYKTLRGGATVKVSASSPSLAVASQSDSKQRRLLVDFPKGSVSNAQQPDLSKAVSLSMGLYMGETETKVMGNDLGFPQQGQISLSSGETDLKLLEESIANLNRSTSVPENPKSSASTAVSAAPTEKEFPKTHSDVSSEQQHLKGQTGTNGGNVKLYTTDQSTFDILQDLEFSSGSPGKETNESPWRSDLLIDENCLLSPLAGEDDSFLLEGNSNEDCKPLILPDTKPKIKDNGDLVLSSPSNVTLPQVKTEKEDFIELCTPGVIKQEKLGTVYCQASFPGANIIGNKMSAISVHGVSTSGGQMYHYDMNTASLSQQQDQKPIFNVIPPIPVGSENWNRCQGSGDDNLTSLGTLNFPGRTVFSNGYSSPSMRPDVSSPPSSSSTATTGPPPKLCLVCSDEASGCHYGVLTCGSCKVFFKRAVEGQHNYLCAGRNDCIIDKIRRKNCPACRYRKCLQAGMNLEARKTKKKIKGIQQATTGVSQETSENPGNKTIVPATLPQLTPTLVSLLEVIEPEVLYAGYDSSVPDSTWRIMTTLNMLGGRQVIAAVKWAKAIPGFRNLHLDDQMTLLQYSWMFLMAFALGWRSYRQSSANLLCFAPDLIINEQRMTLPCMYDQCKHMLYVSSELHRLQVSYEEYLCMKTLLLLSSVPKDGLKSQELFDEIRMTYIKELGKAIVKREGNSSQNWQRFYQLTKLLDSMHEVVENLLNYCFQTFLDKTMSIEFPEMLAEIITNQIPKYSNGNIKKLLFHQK

O=C(O)c1c2ccccc2cc2ccccc12
inactive: Potency [1] | Potency [2] | Potency [3] | Potency [4] | Potency [5] | outcome [6] | outcome [7] | Potency [8] | outcome [9] | Potency [10] | outcome [11] | outcome [12] | outcome [13] | outcome [14] | outcome [15]

Cc1c(Nc2ncccc2C(=O)O)cccc1C(F)(F)F
inactive: Potency [1] | Potency [2] | Potency [4] | Potency [16] | fluorescence, relative to Rose Bengal [6] 0.539% [at 18.6 µM] | fluorescence, % of fluorescein control [7] -0.0599% [at 18.6 µM] | fluorescence, % of triamterene [8] 0.0756% [at 18.6 µM] | fluorescence, % of fluorescent control [17] 0.0414% [at 18.6 µM] | fluorescence, % of fluorescein [9] 0.0171% [at 18.6 µM] | fluorescence, % of fluorescent control [10] -0.115% [at 18.6 µM] | activity change [11] 0.0935% [at 18.6 µM] | fluorescence, % of fluorescent control [12] -0.29% [at 18.6 µM] | fluorescence, % of Rose Bengal [13] 0.0144% [at 18.6 µM] | fluorescence, % of fluorescent control [18] 0.0612% [at 18.6 µM] | fluorescence, % of fluorescein control [14] -0.0657% [at 18.6 µM] | fluorescence, % of fluorescent control [15] 0.0693% [at 18.6 µM]

CC(=O)c1cccnc1
inactive: Potency [1] | Potency [2] | Potency [3] | Potency [4] | outcome [6] | outcome [7] | Potency [8] | outcome [17] | outcome [9] | Potency [10] | outcome [11] | outcome [18] | outcome [14] | outcome [15] | Potency [19] | Potency [20]

CCCCCCCCCCCCCCCCN
inactive: Potency [1] | Potency [2] | Potency [4] | Potency [16] | Potency [5] | outcome [6] | outcome [7] | Potency [8] | outcome [17] | outcome [9] | Potency [10] | outcome [11] | outcome [12] | outcome [13] | outcome [18] | outcome [14] | outcome [15] | Potency [19]

CC1(C)C(=O)NC(=O)N1CO
inactive: Potency [1] | Potency [2] | Potency [3] | Potency [4] | outcome [6] | outcome [7] | Potency [8] | outcome [17] | outcome [9] | Potency [10] | outcome [11] | outcome [12] | outcome [13] | outcome [18] | outcome [14] | outcome [15] | Potency [19] | Potency [20]

CCCCCCOC(=O)c1ccccc1
inactive: Potency [1] | Potency [2] | Potency [3] | Potency [4] | outcome [6] | outcome [7] | Potency [8] | outcome [17] | outcome [9] | Potency [10] | outcome [11] | outcome [13] | outcome [18] | outcome [14] | outcome [15] | Potency [19] | Potency [20]

CC(C)=CCC/C(C)=C/C=N/O
inactive: Potency [1] | Potency [2] | Potency [4] | Potency [5] | outcome [6] | outcome [7] | Potency [8] | outcome [17] | outcome [9] | Potency [10] | outcome [11] | outcome [12] | outcome [13] | outcome [18] | outcome [14] | outcome [15] | Potency [19]

Cc1ccc(S(=O)(=O)NC(=O)NC2CCCC2)cc1
inactive: Potency [1] | Potency [2] | Potency [3] | Potency [4] | outcome [6] | outcome [7] | Potency [8] | outcome [17] | outcome [9] | Potency [10] | outcome [11] | outcome [12] | outcome [13] | outcome [18] | outcome [14] | outcome [15] | Potency [19] | Potency [20]

O=C(O)c1ccncc1
inactive: Potency [1] | Potency [2] | Potency [3] | Potency [4] | outcome [6] | outcome [7] | Potency [8] | outcome [17] | outcome [9] | Potency [10] | outcome [11] | outcome [12] | outcome [13] | outcome [18] | outcome [14] | outcome [15] | Potency [19] | Potency [20]

Cc1ccc(NC(=O)c2ccc(CN3CCN(C)CC3)cc2)cc1Nc1nccc(-c2cccnc2)n1
inactive: Potency [1] | Potency [2] | Potency [3] | outcome [6] | outcome [7] | Potency [8] | outcome [17] | outcome [9] | Potency [10] | outcome [11] | outcome [12] | outcome [14] | outcome [15]
active: Potency [5] 2.11 µM

CC(C)(C)NCC(O)COc1ccc(NC(=O)NC2CCCCC2)cc1 (configuration not stated)
inactive: Potency [1] | Potency [2] | Potency [3] | Potency [4] | outcome [6] | outcome [7] | Potency [8] | outcome [9] | Potency [10] | outcome [11] | outcome [12] | outcome [14] | outcome [15] | Potency [19] | Potency [20]

CC(CCl)OC(C)CCl (configuration not stated)
inactive: Potency [1] | Potency [2] | Potency [4] | Potency [16] | Potency [5] | outcome [6] | outcome [7] | Potency [8] | outcome [17] | outcome [9] | Potency [10] | outcome [11] | outcome [12] | outcome [13] | outcome [18] | outcome [14] | outcome [15] | Potency [19] | Potency [20]

CC(C)CCCCCOC(=O)CS
inactive: Potency [1] | Potency [2] | Potency [3] | Potency [4] | outcome [6] | outcome [7] | Potency [8] | outcome [17] | outcome [9] | Potency [10] | outcome [11] | outcome [12] | outcome [13] | outcome [18] | outcome [14] | outcome [15] | Potency [19] | Potency [20]

c1ccc(CCNc2nc(-c3ccccc3)cs2)cc1
inactive: Potency [1] | Potency [4] | outcome [6] | outcome [7] | Potency [8] | outcome [17] | outcome [9] | Potency [10] | outcome [11] | outcome [12] | outcome [13] | outcome [14] | outcome [15]
active: Potency [2] 3.35 µM | Potency [5] 10.6 µM

O=C(O)c1ccccc1-n1cc(C(=O)O)c(=O)c2cc(Nc3c(F)cc(F)cc3Cl)c(Cl)cc21
inactive: Potency [1] | Potency [2] | Potency [4] | Potency [16] | Potency [5] | outcome [6] | outcome [7] | Potency [8] | outcome [17] | outcome [9] | Potency [10] | outcome [11] | outcome [13] | outcome [18] | outcome [14] | outcome [15] | Potency [19] | Potency [20]
